Assay results: paper PMC11024108

target: Septin-5 (UniProt Q9Z2Q6); assay: cross-link between two proteins; cross-linking mass spectrometry
Sequence (Q9Z2Q6 whole entry): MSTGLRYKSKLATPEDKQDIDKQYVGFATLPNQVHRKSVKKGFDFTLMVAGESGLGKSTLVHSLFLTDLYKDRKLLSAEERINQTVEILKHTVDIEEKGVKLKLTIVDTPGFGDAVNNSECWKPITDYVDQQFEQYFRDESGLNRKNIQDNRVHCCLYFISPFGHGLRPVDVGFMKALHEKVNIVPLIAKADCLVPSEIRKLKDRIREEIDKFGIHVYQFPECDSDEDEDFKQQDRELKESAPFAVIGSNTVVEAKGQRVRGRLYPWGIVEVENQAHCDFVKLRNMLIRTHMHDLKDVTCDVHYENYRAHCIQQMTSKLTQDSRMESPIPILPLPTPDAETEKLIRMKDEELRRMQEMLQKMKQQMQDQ

Substance | listed as a hit
Septin-8, Q8CHH9 | yes
Septin-6, Q9R1T4 | yes
Septin-4, P28661 | yes
Septin-11, Q8C1B7 | yes
